Compound activity (PubChem)
TTR transcr act – TTR transcription activators in neuroblastoma reporter cells, primary screen, cell-based, luminescence, SH-SY5Y, TTR promoter Gaussia luciferase; 100% = recombinant luciferase protein wells; activation, % at 16.7 µM; 1.3% of 92,000 active; AID 1117267, 2014;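 active = activation above the mean of all tested compounds plus 3 SD, cut at about 9.5% in these data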;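 note: cells exposed to compounds for one day before reading; 0% = median of all test compound wells on the plate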
TTR inh HuH7 – TTR promoter reporter inhibitors in hepatoma cells, counter-screen for TTR transcription activator project, cell-based, luminescence, HuH7 hepatoma | 4% of 1,100 active | AID 1117279, 2014 | shares compounds with TTR transcr act | inhibition, % at 16.7 µM | HuH7 TTR promoter-Gaussia luciferase reporter;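 active = average inhibition above the solvent-only control wells' mean plus 3 SD, cut at about 15% in these data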;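 note: 0% = cells with DMSO only and 100% = cells with inhibitor control FD; inhibitors lower well luminescence so higher value means more inhibition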
TTR act confirm – TTR transcription activators, retest, confirmation, cell-based, luminescence, SH-SY5Y, triplicate; shares compounds with TTR transcr act; AID 1117280, 2014; SHSY5Y TTR promoter Gaussia luciferase; 100% = purified Lucia enzyme wells, no cells; 1,100 tested, under 10 active; activation, % at 16.7 µM;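 active = mean activation above a set limit taken from the earlier primary screen, cut at about 11% in these data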;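 note: 0% = DMSO-treated cells and 100% = recombinant Lucia luciferase without cells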
* = called active by the depositor. The full list was thinned out, with hits kept by preference.

SMILES | TTR transcr act | others
CC1CCN(C(=O)c2ccc(COc3ccccc3Cl)o2)CC1 | -3.5
COC(=O)[C@]12C[C@H](CC(=O)NCC3CCCCC3)C(=O)N(CCc3ccc(OC)c(OC)c3)C1=C[C@H](C(C)C)O[C@@H]2C1CC1 | 2.6
Cc1nc2sc(C(c3cccc(F)c3)N3CCCCC3)c(O)n2n1 (centres undefined) | 10.3* | TTR inh HuH7=-2.8;TTR act confirm=-0.3
COCCSc1ccccc1C(=O)N1CCN(c2ccccc2)CC1 | 0.3
CCSc1nc(C)c(C(C)=O)cc1C#N | 0.0
COc1cccc(C(=O)NOCc2ccc(C)cc2)c1OC | 9.7* | TTR inh HuH7=-7.1;TTR act confirm=-0.7
COC(=O)[C@]12C[C@H](CC(=O)NCC3CCCCC3)C(=O)N(Cc3ccc(Cl)cc3Cl)C1=C[C@H](C(C)(C)C)O[C@@H]2C | 0.3
CN(Cc1ccc(Cl)cc1Cl)C(=O)Cc1ccc(S(=O)(=O)N2CCOCC2)s1 | 20.5* | TTR inh HuH7=-5.5;TTR act confirm=-0.5
O=C(OCC#CCSc1nnc(-c2cccc3ccccc23)o1)c1cc(F)c(F)c(F)c1 | -1.7
COc1ccc(C2/C=C\CN(S(=O)(=O)c3ccc(C)cc3)CC(=O)N2Cc2ccc(F)cc2)cc1 (centres undefined) | 16.0*
Cc1ccc(C(=O)Nc2ccc3c(c2)CCC3)cc1 | -0.3
CCOC(=O)c1c(CN2CCCCC2)oc2ccc(OC)cc12 | -1.0
Fc1ccc(CSc2nnc(-c3cccs3)o2)cc1 | 10.1* | TTR inh HuH7=-13.5;TTR act confirm=-0.2
C=CCC[C@@H](Cc1ccc(F)cc1)C(=O)OC[C@H](Cc1c[nH]c2ccccc12)NC(=O)[C@@H](CC=C)CC(=O)N[C@H](CO)Cc1ccccc1 | -3.9
CN1CCN(Cc2cccc(Oc3ccccc3)c2)CC1 | 18.0* | TTR inh HuH7=-3.9;TTR act confirm=-0.7
CCC[C@H]1[C@@H](N(C)Cc2cccs2)CC[C@@]23CCCN2C(=O)CCC[C@@H]13 | 0.0
O=[N+]([O-])c1cccc2[nH]c(CNc3nc(N4CCOCC4)nc4c3ncn4-c3ccsc3)nc12 | 1.1
Cc1ccc2nc(Cl)cc(=O)n2c1 | 1.3
CSc1ccc(CNCC(O)c2ccccc2)cc1 (centres undefined) | 4.2
O=S1(=O)c2ccc(N3CCC[C@H]3CO)cc2O[C@@H]2CCN1C2 | -0.3
Cc1cc(-c2nnc(CCC(=O)NCCc3ccccc3F)o2)no1 | -0.2
C=CC(=O)NC1CCCCN(C(C)C)C1=O (centres undefined) | 11.6* | TTR inh HuH7=-10.6;TTR act confirm=-0.6
Cc1cnc(NC(=O)CSc2nnc(-c3ccccc3)o2)s1 | -1.7
O=C(COC(=O)c1cc(=O)[nH]c2ccccc12)NC1CCCCC1 | 12.2* | TTR inh HuH7=-11.5;TTR act confirm=-0.3
COC(=O)[C@H](Cc1ccccc1)NP(=O)(OC)[C@@H](C)NC(=O)OCc1ccccc1 (some centres undefined) | -0.1
SMILES | TTR transcr act | others
COc1cc(-c2cc(C(=O)O)c3cc4c(cc3n2)OCCO4)cc(OC)c1OC | 1.8
O=C(N/C(=C\c1cccs1)C(=O)N1CCOCC1)c1ccco1 | -1.1
COc1cc(OC)c2c(C)cc(=O)oc2c1C(CCN1CCN(c2ccccc2)CC1)c1ccc2c(c1)OCO2 (centres undefined) | -7.3
CC(=O)c1ccc(NC(=S)N2CCCCCC2)cc1 | 0.6
O=C(O)c1ccccc1-c1noc(-c2ccccc2F)n1 | -0.5
O=C(COC(=O)c1cc[n+]([O-])cc1)Nc1ccccc1Sc1ccccc1 | 0.5
CCCCOc1ccc(C(=O)NC2CCCCN(Cc3ccc(C)cc3)C2=O)cc1 (centres undefined) | -2.1
CC(C)CNC(=O)OCc1cn(Cc2ccc(F)cc2F)nn1 | -0.2
O=C(COc1ncnc2cc([N+](=O)[O-])ccc12)NC(=O)NC1CCCCC1 | 0.2
COc1ccc(C(c2nnnn2Cc2cccs2)N2CCC(C(N)=O)CC2)c(OC)c1 (centres undefined) | 0.7
CCOC(=O)[C@H]1[C@H]2COc3ccc(Cl)cc3[C@@H]2N2C(=O)c3ccc(C)cc3NC(=O)[C@@]12C | 13.2* | TTR inh HuH7=-10.4;TTR act confirm=-0.7
CCOC(=O)[C@@]12CCC3=C1N(CCC3)C(=O)[C@H](CC(=O)N1CCOCC1)C2 | -0.9
Cc1cccc(OCCCC(=O)Nc2ccc(N(C)C)cc2)c1 | 4.4
O=C(c1ccc(Cl)c(Cl)c1)N1CCN(c2ccnc3cc(Cl)ccc23)CC1 | -3.0
COc1cccc(S(=O)(=O)N(C)C[C@@H]2OCc3cn(nn3)CCCC(=O)N([C@@H](C)CO)C[C@H]2C)c1 | 11.4* | TTR inh HuH7=-7.5;TTR act confirm=0.6
COC(=O)Cn1cnc2ccccc2c1=O | 1.1
COC(=O)C[C@@H]1CC[C@H]2[C@@H](COc3ccc(NC(=O)Nc4ccc(C)cc4)cc3C(=O)N2C)O1 | 1.9
COC(=O)c1ccc(Cn2ccc3ccc(-c4ccc5ccn(C(=O)c6ccccc6C)c5c4)cc32)cc1 | 0.4
O=C(CC(=O)c1ccccc1)Nc1cc([N+](=O)[O-])ccc1Cl | 2.7
COc1ccc(C(C)=NNS(=O)(=O)c2ccc(C)cc2)cc1OC | -1.8
CCn1c2ccccc2c2cc(CN3CCN(S(=O)(=O)CC)CC3)ccc21 | 18.9* | TTR inh HuH7=-8.6;TTR act confirm=1.0
CCN(CC)C(=O)Cn1c2ccccc2c2nc3n(c(=O)c21)CCS3 | -1.0
CCc1ccc(CCNC(=O)OC2CC3CC2[C@H]2CCCCN2[C@H]3Cc2ccccc2)cc1 (some centres undefined) | -0.4
Cc1ccc2nc3sc(C(=O)N4CCN(C)CC4)cc3cc2c1 | 0.2
CCC[C@H]1[C@@H](OC(=O)NC2CCC2)CC[C@@]23CCCN2C(=O)CCC[C@@H]13 | 2.8
SMILES | TTR transcr act | others
COC(=O)[C@]12C[C@H](CC(=O)NCc3cccs3)C(=O)N(Cc3ccc(Cl)cc3Cl)C1=C[C@H](C1CCCC1)O[C@@H]2C | 6.5
COc1cccc(OC)c1NC(=O)NC(=O)c1c(OC)c(Br)cc([N+](=O)[O-])c1OC | -1.0
CC(C)c1ccc(NC(=O)OC2CCC23CCC(c2ccccc2)CC3)cc1 (centres undefined) | 2.2
O=C(Nc1ccc(F)cc1)Nc1c(-c2ccc(F)cc2)nc2ncccn12 | -1.0
O=S1(=O)c2ccc(N3CCC[C@H]3CO)cc2O[C@H]2CCN1C2 | -0.2
Cc1cc(O)c2c(C)c(CC(=O)N3CCN(C(=O)C4COc5ccccc5O4)CC3)c(=O)oc2c1 (centres undefined) | 9.8* | TTR inh HuH7=10.3;TTR act confirm=-1.1
COC(=O)[C@]12C[C@H](CC(=O)NCc3cccs3)C(=O)N(Cc3ccco3)C1=C[C@H](C1CCCC1)O[C@@H]2C | 0.0
Cc1ccc(CN2CCCCC(NC(=O)C(C)(C)C)C2=O)cc1 (centres undefined) | -1.3
C=C1[C@@H]2CC[C@H]3[C@]4(C)[C@@H](O)CC[C@@](C)(C(=O)OC)[C@H]4C[C@H](O)[C@]3(C2)[C@H]1O | -0.7
CCOC(=O)C1=CCN(S(=O)(=O)c2ccc(Cl)cc2)C1c1ccc(Cl)c(Cl)c1 (centres undefined) | -1.1
O=C(O)CCCc1nc2ccccc2s1 | -1.6
C=CCN(C)C(C#Cc1ccccc1)c1ccccc1C(F)(F)F (centres undefined) | 0.2
CNC(=O)CCc1nc(-c2ccc(C(C)C)cc2)no1 | 0.4
CC1(C)C=C2C(N(CC3CC3)C(=N)N2C(=O)OCc2ccccc2)n2c(=O)n(-c3ccccc3)c(=O)n21 (centres undefined) | 0.2
